PubChem BioAssay (EPA / NIEHS)
Records with an inconclusive call do not appear. Active and inactive are the calls of the source. Rule for the calls, unless noted: active = hit-call score of the fitted dose curve at least 0.9, where 1 is the maximum; inactive = score below 0.9.

Legend:
[1] = CCTE_Mundy_HCI_Cortical_Synap_Neur_Matur_NeuriteLength: CCTE's Synaptogenesis and Neurite Maturation Assay in rat cortical cells for Neurite Length, Mundy Lab (AID 2284214)
Summary of the method: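 Neurite length quantified by automated high-content imaging of MAP2, synaptophysin and Hoechst staining. Rat cortical cells received chemical from DIV 7 to DIV 12 […], glial growth arrested by AraC at DIV 5; DMSO baseline.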

[2] = CCTE_Mundy_HCI_Cortical_Synap_Neur_Matur_NeuriteSpotCountPerNeuron: CCTE's Synaptogenesis and Neurite Maturation Assay in rat cortical cells for Neurite Spot Count per Neuron Count, Mundy Lab (AID 2284215)
Summary of the method: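 Rat primary cortical cultures given AraC at DIV 5, dosed from DIV 7 to DIV 12 with media change. Fixed, stained for MAP2, synaptophysin and Hoechst; neurite-associated synaptophysin puncta per neuron quantified by high-content imaging versus DMSO.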

[3] = CCTE_Mundy_HCI_Cortical_Synap_Neur_Matur_SynapseCount: CCTE's Synaptogenesis and Neurite Maturation Assay in rat cortical cells for Synapse Count, Mundy Lab (AID 2284218)
Summary of the method: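 High-content imaging of synaptophysin puncta per MAP2-positive neuron (Hoechst nuclei) in rat cortical cells exposed DIV 7–12 after glial arrest with AraC at DIV 5; decrease relative to DMSO scored.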

[4] = CCTE_Mundy_HCI_Cortical_Synap_Neur_Matur_CellBodySpotCount: CCTE's Synaptogenesis and Neurite Maturation Assay in rat cortical cells for Cell Body Spot Count, Mundy Lab (AID 2284223)
Summary of the method: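 Primary rat cortical cultures, AraC added at DIV 5; dosed DIV 7 through DIV 12 […]. Fixed, stained for MAP2 and synaptophysin with Hoechst; cell body-associated synaptophysin puncta per neuron counted by high-content imaging, loss vs DMSO.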

[5] = CCTE_Mundy_HCI_hNP1_Pro_ResponderAvgInten: CCTE's Proliferation Assay in human neuroprogenitor cells, Mundy Lab (AID 2284224; active = hit-call score of the fitted dose curve at least 0.9, where 1 is the maximum;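 note: human neural progenitor cells hNP1 derived from WA09 embryonic stem cells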)
Summary of the method: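 Human neuroprogenitors (hNP1, WA09 lineage) receive test chemical after 40 to 44 hours of attachment. A four-hour BrdU pulse begins twenty hours later, followed by fixation and high content imaging; signal is referenced to DMSO controls.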

[6] = UKN2_HCS_IMR90_cell_viability: Viability Assessment in the University of Konstanz (UKN) Leist Lab Neural Crest Cell Migration Assay in human induced IMR90 Pluripotent Stem Cells (UKN2) (AID 2284233);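 note: viability of neural crest cells differentiated from IMR90 iPSC measured by calcein-AM fluorescence imaging; cells exposed to compound for 24 h after a 24 h migration phase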
Summary of the method: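 cMINC format, iPSC-derived neural crest (IMR90); 24 h migration (EGF/FGF, N2-S), then 24 h toxicant. Calcein-AM/H-33342 stain 30 min; fluorescence intensity by HCS; DMSO-normalised, bidirectional fitting.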

[7] = CCTE_Mundy_HCI_Cortical_NOG_NeuronCount: CCTE's Neurite Outgrowth Assay in rat cortical cells for Neuron Count, Mundy Lab (AID 2284236; active = hit-call score of the fitted dose curve at least 0.9, where 1 is the maximum;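 note: neurons counted by imaging betaIII-tubulin and Hoechst stained cortical cells; cells exposed to compound for about 48 hours before fixation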)
Summary of the method: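 Read-out: neuron number by high-content imaging of betaIII-tubulin (Alexa Fluor-488) and Hoechst-labelled rat primary cortical cells.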

[8] = CCTE_Mundy_HCI_Cortical_NOG_BPCount: CCTE's Neurite Outgrowth Assay in rat cortical cells for Branch Point Count, Mundy Lab (AID 2284237)
Summary of the method: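 Measured 50.33 h after dosing, this morphology endpoint uses rat primary cortical cultures labelled for betaIII-tubulin. Branch points are quantified by high-content imaging, with DMSO as negative control and baseline.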

[9] = CCTE_Mundy_HCI_hNP1_Casp3_7: CCTE's Caspase-Glo 3/7 Assay in human neuroprogenitor cells for Apoptosis, Mundy Lab (AID 2284240)
Summary of the method: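 Neuroepithelial-lineage stem cells from WA09 embryonic cells were treated with chemicals after 40–44 h of culture. Twenty-four hours later, caspase-3/7 activation was detected luminescently after a 30 min room-temperature reagent step, with DMSO as baseline.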

[10] = CCTE_Mundy_HCI_hNP1_CellTiter: CCTE's Cell Titer-Glo 2 Assay in human neuroprogenitor cells for Viability, Mundy Lab (AID 2284241; active = hit-call score of the fitted dose curve at least 0.9, where 1 is the maximum;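 note: a hit is a drop in ATP luminescence versus DMSO meaning reduced viability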)
Summary of the method: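 Measures ATP content in human neural progenitors derived from WA09 embryonic cells. Read-out at 26.5 hours after dosing, with DMSO serving as the negative control and baseline.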

[11] = CCTE_Mundy_HCI_Cortical_Synap_Neur_Matur_NeuronCount: CCTE's Synaptogenesis and Neurite Maturation Assay in rat cortical cells for Neuron Count, Mundy Lab (AID 2284242; active = hit-call score of the fitted dose curve at least 0.9, where 1 is the maximum)
Summary of the method: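 Neuron counts come from automated high-content imaging of Hoechst nuclei and MAP2/synaptophysin immunostaining at DIV 12, with loss of signal judged against DMSO. Cultures of rat cortical cells had glial growth arrested by AraC at DIV 5; chemical exposure began DIV 7.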

[12] = IUF_NPC2c_oligodendrocyte_migration_120hr: Leibniz Research Institute for Environmental Medicine (IUF) 120-hour Neural Progenitor Cell Migration Assay for Oligodendrocyte Migration (NPC2c) (AID 2284297);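 note: O4-positive oligodendrocyte migration distance divided by radial glia migration distance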
Summary of the method: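 Human fetal neural progenitor spheres (0.3 mm) are plated on poly-D-lysine/laminin in N2 differentiation medium and exposed for 120 h, with half-medium renewal at day 3. Oligodendrocyte (O4+) migration distance comes from ICC imaging, normalised to radial glia migration.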

[13] = IUF_NPC2a_radial_glia_migration_120hr: Leibniz Research Institute for Environmental Medicine (IUF) 120-hour Neural Progenitor Cell Migration Assay for Radial Glia Migration (NPC2a) (AID 2284298)
Summary of the method: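 Human fetal-cortex neural progenitor spheres (0.3 mm) plated on poly-D-lysine/laminin in N2 differentiation medium, exposed 120 h at 37C with half-medium renewal at day 3. Radial glia migration distance (um) measured from Hoechst-stained nuclei images; DMSO baseline.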

[14] = IUF_NPC2b_neuronal_migration_120hr: Leibniz Research Institute for Environmental Medicine (IUF) 120-hour Neural Progenitor Cell Migration Assay for Neuron Migration (NPC2b) (AID 2284300)
Summary of the method: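 0.3 mm hNPC spheres on poly-D-lysine/laminin in N2 differentiation medium exposed 120 h, half-medium refresh day 3; 7 concentrations, DMSO max 0.1%. Neuron (TUBB3) distance from sphere core by ICC imaging, normalised to radial glia migration.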

[15] = IUF_NPC3_neuronal_differentiation_120hr: Leibniz Research Institute for Environmental Medicine (IUF) 120-hour Neuronal Differentiation Assay (NPC3) (AID 2284301)
Summary of the method: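 Neuronal differentiation of primary human neural progenitors measured by high-content imaging: percent TUBB3+ of Hoechst+ nuclei within migrated area at 120 h, seven-point serial dilution plus solvent control, gain or loss relative to DMSO.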

[16] = IUF_NPC4_neurite_length_120hr: Leibniz Research Institute for Environmental Medicine (IUF) 120-hour Neuronal Morphology Assay for Neurite Length (NPC4) (AID 2284302)
Summary of the method: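 Neurons from differentiating human fetal neural progenitor spheres are scored for average neurite length after five days of compound exposure. Fitting uses DMSO as negative control.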

[17] = IUF_NPC5_oligodendrocyte_differentiation_120hr: Leibniz Research Institute for Environmental Medicine (IUF) 120-hour Oligodendrocyte Differentiation Assay (NPC5) (AID 2284304; active = hit-call score of the fitted dose curve at least 0.9, where 1 is the maximum;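 note: primary human fetal neural progenitor spheres plated to migrate and differentiate; share of O4-positive cells among Hoechst nuclei found by CNN image analysis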)
Summary of the method: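 Human fetal neural progenitor spheres (0.3 mm) plated on poly-D-lysine/laminin in N2 differentiation medium and exposed for 120 h at 7 concentrations, with half-medium renewal at day 3. O4-positive cells identified by CNN, expressed as percent of Hoechst nuclei.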

[18] = IUF_NPC4_neurite_area_120hr: Leibniz Research Institute for Environmental Medicine (IUF) 120-hour Neuronal Morphology Assay for Neurite Area (NPC4) (AID 2284305; active = hit-call score of the fitted dose curve at least 0.9, where 1 is the maximum)
Summary of the method: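 Endpoint at 120 h: automated imaging of TUBB3/Hoechst-stained differentiating human neural progenitor spheres, neurite area per neuron from skeletonization. DMSO solvent control, not above 0.1%, set the baseline; medium was half-replaced on day 3.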

[19] = IUF_NPC2-5_cytotoxicity_72hr: Cytotoxicity Assessment at 72 hours in the Leibniz Research Institute for Environmental Medicine (IUF) Neural Progenitor Cell Migration and Differentiation Assay for Cytotoxicity (NPC2-5) (AID 2284306; active = hit-call score of the fitted dose curve at least 0.9, where 1 is the maximum;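 note: LDH release into supernatant measured by resorufin fluorescence marking membrane damage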)
Summary of the method: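 Primary human neural progenitor spheres migrate and differentiate on laminin. Compound is present from the start of differentiation, with DMSO kept at or below 0.1%. At 72 h, supernatant LDH is quantified fluorometrically, with values fitted in the positive direction.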

[20] = IUF_NPC2-5_cytotoxicity_120hr: Cytotoxicity Assessment at 120 hours in the Leibniz Research Institute for Environmental Medicine (IUF) Neural Progenitor Cell Migration and Differentiation Assay (NPC2-5) (AID 2284307; active = hit-call score of the fitted dose curve at least 0.9, where 1 is the maximum)
Summary of the method: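 Human fetal (GW 16-19) neural progenitor spheres (0.3 mm) plated on poly-D-lysine/laminin in N2 differentiation medium, exposed 120 h with half-medium renewal at day 3; 7 concentrations plus solvent control, DMSO ≤0.1%. LDH release in supernatant read by resorufin fluorescence.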

[21] = IUF_NPC2-5_cell_number_120hr: Cell Number Assessment at 120 hours in the Leibniz Research Institute for Environmental Medicine (IUF) Neural Progenitor Cell Migration and Differentiation Assay (NPC2-5) (AID 2284308);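 note: count of Hoechst-stained nuclei in migration zone around plated human neural progenitor spheres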
Summary of the method: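 Human fetal neural progenitor spheres (0.3 mm) plated on poly-D-lysine/laminin in N2 differentiation medium, exposed five days across 7 concentrations with half-medium refresh at day 3. Hoechst-positive nuclei counted in migration area at 120 h, relative to DMSO.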

[22] = IUF_NPC2-5_viability_120hr: Viability Assessment at 120 hours in the Leibniz Research Institute for Environmental Medicine (IUF) Neural Progenitor Cell Migration and Differentiation Assay (NPC2-5) (AID 2284312)
Summary of the method: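 Human fetal (GW 16-19) neural progenitor spheres of 0.3 mm were plated on poly-D-lysine/laminin in N2 differentiation medium and exposed from day 0 for 120 h, with half-medium refresh at day 3. Viability was read as alamar blue resazurin-to-resorufin fluorescence against DMSO.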

[23] = CCTE_Mundy_HCI_iCellGluta_NOG_NeuriteLength: CCTE's Neurite Outgrowth Assay in iCellGluta cells for Neurite Length, Mundy Lab (AID 2284318; active = hit-call score of the fitted dose curve at least 0.9, where 1 is the maximum)
Summary of the method: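 Automated high-content imaging of betaIII-tubulin (Alexa Fluor-488) and Hoechst-stained cells gave neurite length, normalized to the DMSO baseline.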

[24] = IUF_NPC1_cytotoxicity_72hr: Cytotoxicity Assessment at 72 hours in the Leibniz Research Institute for Environmental Medicine (IUF) Neural Progenitor Cell Proliferation Assay (NPC1) (AID 2284332; active = hit-call score of the fitted dose curve at least 0.9, where 1 is the maximum;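 note: rising LDH signal means more cytotoxicity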)
Summary of the method: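 Cytotoxicity by LDH membrane-integrity assay on medium supernatants, fluorescence via resazurin reduction, after 3-day single exposure of primary hNPC spheres at 37C, pH 7.2-7.6 with growth factors. Fitted upward against baseline.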

[25] = CCTE_Mundy_HCI_iCellGluta_NOG_NeuronCount: CCTE's Neurite Outgrowth Assay in iCellGluta cells for Neuron Count, Mundy Lab (AID 2284340; active = hit-call score of the fitted dose curve at least 0.9, where 1 is the maximum;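 note: cells fixed about 48 h after compound addition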)
Summary of the method: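 Neuron count read by automated high-content imaging of Hoechst 33342 and betaIII-tubulin/Alexa Fluor-488 labelling in human iPSC glutamatergic neurons. Activity fitted relative to DMSO.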

## C[C@@H]1CCO[C@H]2Cn3cc(C(=O)NCc4ccc(F)cc4F)c(=O)c(O)c3C(=O)N12
[1]
  outcome: inactive
[2]
  AC50: 3.63 µM (active)
[3]
  AC50: 3.05 µM (active)
[4]
  outcome: inactive
[5]
  AC50: 15.6 µM (active)
[6]
  outcome: inactive
[7]
  outcome: inactive
[8]
  outcome: inactive
[9]
  AC50: 10.1 µM (active)
[10]
  AC50: 14.9 µM (active)
[11]
  outcome: inactive
[12]
  outcome: inactive
[13]
  outcome: inactive
[14]
  outcome: inactive
[15]
  outcome: inactive
[16]
  outcome: inactive
[17]
  outcome: inactive
[18]
  outcome: inactive
[19]
  outcome: inactive
[20]
  outcome: inactive
[21]
  outcome: inactive
[22]
  outcome: inactive
[23]
  outcome: inactive
[24]
  outcome: inactive
[25]
  outcome: inactive
